# Source: PubChem (National Center for Advancing Translational Sciences (NCATS))
# HT1080 IDH1KD tx – HT-1080 IDH1 knockdown cell toxicity (counter line). HT-1080 IDH1 knockdown viability, ATP luminescence, 48 h. Potency, µM (titrated, usually from 46.1 µM), inactives show at the highest dose activity, negative = toxicity, most hits filed as cytotoxic. 360,000 tested, 2% active;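 also: 0% = DMSO wells and -100% = cell-free medium wells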
#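 Cytotoxicity counter-line: IDH1KD HT-1080, 48 h, CellTiter-Glo. Curves classed by r2, magnitude and activity.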
# KB-3-1 cytotox – kills parental KB-3-1 adenocarcinoma cells. KB-3-1 viability, CellTiter-Glo ATP luminescence, 72 h. Potency, µM (top dose mostly 46.1 µM), hits mostly cytotoxic. 400,000 tested, 1.4% active; also: % is scaled to controls: 0 for no effect and ±100 for the full control effect; nearly all actives have a fitted effect of over 60% in size
#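 Using CellTiter-Glo luminescence, growth of non-resistant KB-3-1 adenocarcinoma cells is assessed 72 h after pin-tool compound addition at 37 °C. Normalized responses across the concentration series yield fitted curves.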
# KB-V1 MDR tox – kills drug-selected multidrug resistant KB-V1 cells; KB-V1 MDR cells viability, CellTiter-Glo, 72 h; Potency, µM (highest dose often 46.1 µM), usual class: cytotoxic; 400,000 tested, 3.4% active; also: % is scaled to controls: 0 for no effect and ±100 for the full control effect; nearly all actives have a fitted effect of over 60% in size
#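 Readout: CellTiter-Glo luminescence, 10 min after addition. Cells: KB-V1 MDR subline, 72 h at 37 degrees C with compound. Analysis: corrected, normalized data fitted to concentration-effect curves.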
# MCF10A rerep – induces DNA re-replication in MCF 10a normal breast cells; Potency, µM (highest dose often 46.1 µM), for the others: at the top dose activity, positive = re-replication, hits mostly activators; AID 624296; MCF 10A DNA re-replication, Hoechst nuclear intensity, 48 h; 350,000 tested, 2.9% active; also: % of control where 0% means no effect; nearly all actives have a fitted effect of over 50% in size
# HT1080NT lethal – kills 2HG-producing HT-1080-NT fibrosarcoma cells; HT-1080-NT fibrosarcoma viability, CellTiter-Glo ATP luminescence, 48 h; Potency, µM (doses to about 46.1 µM), for inactives: at the highest dose activity, negative = less viability, usual class: cytotoxic; 360,000 tested, 1.6% active;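 also: NT is the 2HG producing partner of a matched IDH1 knockdown line; 0% = DMSO-treated cells and -100% = media-only wells without cells; nearly all actives have a fitted effect of over 55% in size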
#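 Viability of the 2HG-overproducing fibrosarcoma line after 48 hours of compound exposure at 37 degrees C was determined by luminescence with CellTiter-Glo, and concentration-effect curves were then fitted and categorized.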
# SW480 rereplic – inducers of DNA re-replication in SW480 colon cancer cells; SW480 DNA re-replication, Hoechst DNA content imaging, 48 h; Potency, µM (series often up to 46.1 µM), for the others: at the top dose re-replication activation, most hits filed as activators; 340,000 tested, 1.8% active; AID 624297; also: % of control where 0% means no effect; nearly all actives have a fitted effect of over 55% in size
#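 Per well, 250 cells were exposed to pinned compound for 48 hr. Nuclear DNA was visualised with Hoechst (40 min, 37 C) and total object intensity recorded by fluorescence scanning.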
# Active calls of the source: *; i = inactive; ? = inconclusive; . = no result shown; ! = a repeat was not active. A selection: hits, their analogues and other compounds. The true share with any hit is near 8%. Calls follow the shape of the dose curve; as a rule, active = well fitted curve in the direction sought with a large enough effect; inconclusive = small, poorly fitted or top-dose-only effect, or another doubt; inactive = no such curve, though single readings can be large; an effect the other way counts as inactive or inconclusive. Potency is read from the fitted curve at half-maximal effect.
SMILES,HT1080 IDH1KD tx,KB-3-1 cytotox,KB-V1 MDR tox,MCF10A rerep,HT1080NT lethal,SW480 rereplic
CN(C)C(=S)SC(=S)N(C)C,.,.,.,3.2%,.,2.66µM*
Cc1cccnc1,2.2%,i,i,17.6%,25.4%,-55.9%
CC12CCC3C(CC=C4CC(O)CCC43C)C1C/C(=C\c1ccccc1F)C2=O (centres undefined),?,i,i,6.51µM*,?,7.6%
COC(=O)C1=C(c2cccc(C#N)c2)C[C@@H]2CC[C@H]1N2C(=O)NCCc1ccccc1,-3.4%,i,i,-10.6%,-22.3%,-2.9%
CCc1c(C)nc(N)nc1N1N=C1SCC(N)=O,-3.2%,i,i,-1.6%,-4.1%,6.8%
OCCN1CCN(CCCN2c3ccccc3Sc3ccc(C(F)(F)F)cc32)CC1,23.1µM*,i,?,23.1µM*!,13µM*,?
N/C(=N\N=C/c1ccc(-c2ccc(O)c(C(=O)O)c2)o1)N[N+](=O)[O-],3.8%,i,?,-22.1%,4.7%,-2.6%
Nc1c(C(=O)NCc2ccco2)c2nc3ccccc3nc2n1Cc1ccc(F)cc1,?,i,i,3.66µM*,16.4µM*,?
Cc1ccc(CN2C3CCCC2CC(NC(=S)NCc2ccccc2)C3)cc1 (centres undefined),?,i,i,6.0%,23.1µM*,?
O=C(c1cccc2ccccc12)C1CCCN(Cc2ccon2)C1 (centres undefined),-9.5%,i,i,5.7%,-9.5%,?
O=C1NC2C(O)C(O)C(O)C(O)C2c2cc3c(c(O)c21)OCO3 (centres undefined),0.231µM*,?,0.517µM*,14.2%,0.461µM*,16.6%
CC1(C)[C@@H](C=C(Cl)Cl)[C@@H]1C(=O)OCc1c(F)c(F)cc(F)c1F,.,.,.,1.9%,.,-0.4%
C=CCN1CC[C@]23c4c5ccc(O)c4OC2C(=O)CC[C@@]3(O)C1C5 (some centres undefined),-0.3%,i,i,-15.5%,-11.3%,-1.8%
CCOC(=O)c1cccc(NC(=O)c2c(O)[nH]c(=O)[nH]c2=O)c1,-1.5%,i,i,23.3%,-7.2%,-2.4%
COC(=O)c1ccc(N2C(=O)CC(N3CCC(n4c(=O)[nH]c5ccccc54)CC3)C2=O)cc1 (centres undefined),-0.7%,i,i,-8.4%,-2.2%,5.7%
CCOC(=O)c1cnc(N2CC2)nc1N,7.0%,?,5.8µM*,?,-2.0%,?
Cc1cccc(NC(=S)N/N=C/c2ccc([N+](=O)[O-])s2)c1,?,?,i,?,17.8µM*,?
COc1cc(CN2CC3CC(C2)c2cccc(=O)n2C3)cc(OC)c1OC (centres undefined),0.2%,i,i,25.9µM*,2.6%,1.0%
CCOc1cc(CNCCc2c[nH]c3ccccc23)cc(Cl)c1OCC,?,?,?,31.0%,?,?
C[C@H]1CCC/C=C/[C@@H]2C[C@H](O)C[C@H]2[C@H](O)/C=C/C(=O)O1,0.0065µM*,0.0651µM*,0.581µM*,0.651µM*!,0.411µM*,?
